Pf growth 48h – Primary qHTS for delayed death inhibitors of the malarial parasite plastid, 48 hour incubation; P. falciparum luciferase growth in erythrocytes, 48 h; 310,000 compounds, 5.9% hits; Potency, µM (top dose mostly 28.7 µM), without a hit: at the top dose activity change, negative = inhibition, hits mostly inhibitors; also: potency is read from the fitted curve at half-maximal effect; % is scaled to controls: 0 for no effect and ±100 for the full control effect
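Read-out is firefly luciferase luminescence from an integrated reporter in P. falciparum, so falling signal marks reduced parasite growth. Infected erythrocytes were at 2% hematocrit and 0.1% parasitemia (final) in Albumax-supplemented RPMI 1640.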
Shiga toxin inh – A qHTS for Small Molecule Inhibitors of Shiga Toxin | Vero cells, Shiga toxin protein synthesis inhibition reporter | inhibition, % at 38.7 µM | 290,000 compounds, 9.2% hits; in the data active = inhibition mostly above about 28%, no sharp cut-off; inactive = mostly below about 43%; also: 0% is about no effect
CHX counter – Cycloheximide Counterscreen for Small Molecule Inhibitors of Shiga Toxin. cell reporter, cycloheximide protein synthesis inhibition counterscreen. max response, %. 300,000 compounds, 12% hits. AID 2314, 2010; in the data active = max response mostly above about 13%, no sharp cut-off; inactive = mostly below about 14%; also: read at 38.3 µM for the half of the compounds with a filed dose; 0% is about no effect
LmPK inhibitor – qHTS Assay for Inhibitors of Leishmania Mexicana Pyruvate Kinase (LmPK); Potency, µM (titrated, usually from 57.5 µM), without a hit: at the top dose activity change, negative = inhibition, most hits filed as inhibitors; AID 1721, 2009; 290,000 compounds, 0.37% hits; purified LmPK, Kinase-Glo ATP luminescence, 1 h; also: potency is read from the fitted curve at half-maximal effect; % is scaled to controls: 0 for no effect and ±100 for the full control effect
Target sequence (Q27686 whole entry, looked up): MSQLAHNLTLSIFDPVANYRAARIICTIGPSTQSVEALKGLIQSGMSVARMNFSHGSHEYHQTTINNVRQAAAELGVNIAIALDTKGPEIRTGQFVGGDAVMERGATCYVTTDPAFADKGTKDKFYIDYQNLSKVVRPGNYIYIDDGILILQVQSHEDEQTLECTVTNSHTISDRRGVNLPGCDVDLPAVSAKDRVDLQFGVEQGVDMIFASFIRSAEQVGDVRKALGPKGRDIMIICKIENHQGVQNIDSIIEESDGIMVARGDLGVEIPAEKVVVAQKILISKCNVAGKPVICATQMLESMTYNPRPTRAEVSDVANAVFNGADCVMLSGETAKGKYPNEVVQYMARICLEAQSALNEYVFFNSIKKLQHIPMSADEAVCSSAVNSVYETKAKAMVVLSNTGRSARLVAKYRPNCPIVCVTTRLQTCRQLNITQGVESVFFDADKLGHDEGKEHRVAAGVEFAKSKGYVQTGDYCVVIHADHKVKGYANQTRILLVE
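Purified LmPK (0.1 nM) with 0.5 mM PEP and 0.1 mM ADP in imidazole buffer pH 7.2 with MgCl2/KCl, 1 h at room temperature. ATP formed was read by luciferase luminescence and normalized to no-enzyme and uninhibited controls.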
Pf growth 96h – Primary qHTS for delayed death inhibitors of the malarial parasite plastid, 96 hour incubation; P. falciparum luciferase reporter growth, 96 h; Potency, µM (series often up to 28.7 µM), for the others: top-dose activity change, negative = inhibition, hits mostly inhibitors; 320,000 compounds, 6.9% hits; also: potency is read from the fitted curve at half-maximal effect; % is scaled to controls: 0 for no effect and ±100 for the full control effect
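Parasite growth measured via integrated firefly luciferase reporter in P. falciparum. Infected erythrocytes at 2% hematocrit, 0.05% parasitemia final were treated 96 hours at 37 C under 5% CO2, and luminescence was read.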
* = called active by the depositor; ? = inconclusive; nt = no result shown; [ ] = remark or other dose. Compounds with a hit are over-represented: about 22% of the library has one in this group of screens. Unless noted, calls follow the shape of the dose curve; as a rule, active = well fitted inhibition curve with a large enough effect; inconclusive = small, poorly fitted or top-dose-only effect, or another doubt; inactive = no such curve, though single readings can be large or run the other way.

SMILES	Pf growth 48h	Shiga toxin inh	CHX counter	LmPK inhibitor	Pf growth 96h
O=C(CCC(=O)NNC(=O)c1ccc(Cl)cc1Cl)NCc1ccccc1	-2.7%	nt	nt	nt	?
Cc1ccc(CSCc2ccc(C(=O)NCCCN3CCOCC3)o2)cc1	54.0%	9.3	15.7*	-1.8%	-19.6%
Cc1cccc(N=C2NC(=O)/C(=C/c3cccn3C)S2)c1C	-29.4%	14.4	2.9	-1.9%	-28.9%
COc1ccc(NC(=O)C/C(C)=N/NC(=O)c2cccs2)c([N+](=O)[O-])c1	17.6%	120.2*	60.9*	-1.4%	?
COCCN(C(C)=O)c1nnc(-c2cnccn2)s1	28.2%	-10.6	3.6	1.8%	2.33µM*
CC(=O)Cn1c(N2CCC(Cc3ccccc3)CC2)nc2c1c(=O)[nH]c(=O)n2C	1.6%	10.0	-5.5	3.4%	?
FC(F)Oc1ccc(NC(=S)Nc2ccc3cn[nH]c3c2)cc1	-1.7%	5.5	10.3	0.4%	-18.4%
CSCCC(NC(=O)c1ccco1)C(=O)NCC1CCCO1 (configuration not stated)	?	nt	nt	nt	-15.8%
CCC(c1nnnn1CCOC)N1CCN(c2cccc(C(F)(F)F)c2)CC1 (configuration not stated)	?	-13.9	-3.1	5.5%	2.33µM*
COc1cc2c(cc1OC)C(C(=O)O)C(c1ccc(C)o1)N(C)C2=O (configuration not stated)	32.8%	-3.0	-3.6	0.8%	13.1µM*
c1ccc(C2Nc3ccccc3C3OCCCC23)cc1 (configuration not stated)	8.0%	-16.5	-2.5	0.7%	?
CC(=O)N1CCC(=NNS(=O)(=O)c2cccc([N+](=O)[O-])c2)CC1	nt	-7.9	-4.3	8.7%	13.7%
COc1ccc(CNCc2cccc(C)c2)cc1	50.0%	nt	-2.1	1.7%	7.5%
CCSc1nnc(NC(=O)CC)s1	nt	-7.8	-3.8	2.8%	-33.9%
COc1ccc(CCNC(=O)CCc2ccsc2)cc1OC	10.4%	-7.4	-1.9	0.0%	1.6%
COc1ccccc1NC(=O)C(C)OC(=O)C1CCC(C(C)(C)C)CC1 (configuration not stated)	2.94µM*	nt	nt	nt	14.7µM*
CC(C)CC1Nc2ncnc(N3CCCCC3)c2N(Cc2ccccc2)C1=O (configuration not stated)	11.7µM*	nt	nt	nt	?
O=C(c1cccc(S(=O)(=O)Nc2ccc(F)cc2)c1)N1CCCC1	?	nt	nt	nt	-27.3%
COc1ccc(-c2nnc(SCc3nnc(-c4ccc(Cl)cc4)o3)n2-c2ccccc2)cc1	-30.1%	57.3	24.1*	-1.3%	?
CCCCOc1ccc(C(=O)N/N=C/c2ccc(OCCN3CCCCC3)c(OC)c2)cc1	11.7µM*	32.5	12.7	0.8%	11.7µM*
CC(C)CC1Nc2ncnc(N3CCN(c4ccccc4)CC3)c2N(Cc2ccccc2)C1=O (configuration not stated)	10.4µM*	nt	nt	nt	11.7µM*
COc1cc(CNc2ccc(N3CCCC3)cc2)ccc1OCc1ccccc1F	?	173.0*	63.5*	-20.8%	?
COc1ccc(C(=O)/C(C#N)=N/Nc2cccc([N+](=O)[O-])c2)cc1	-17.9%	26.2	-1.5	-1.3%	-10.3%
S=c1nc(Cc2ccc(Cl)cc2)[nH]c2ccccc12	?	-7.9	12.6*	-6.7%	?
COc1ccccc1N(C(=O)c1snc(C(N)=O)c1N)C(C(=O)NC1CCCC1)c1ccc2ncccc2c1 (configuration not stated)	?	-2.7	-7.1	8.5%	15.2%
SMILES	Pf growth 48h	Shiga toxin inh	CHX counter	LmPK inhibitor	Pf growth 96h
COc1ccccc1N(CC(=O)NCc1ccc2c(c1)OCO2)C(=O)CCC(=O)Nc1nccs1	?	-4.1	-3.3	-1.1%	-17.1%
Cc1ccc(CSCc2ccc(C(=O)NC3CCCC3)o2)cc1	?	6.0	1.8	0.3%	-5.3%
Cc1cccc(-n2ncc3c(NNC(=O)c4ccco4)ncnc32)c1	-11.4%	2.8	20.5*	9.2%	-29.6%
Cc1cc(C)c(C#N)c(SCC2COc3ccccc3O2)n1 (configuration not stated)	0.0%	13.2	21.0*	2.0%	25.3%[5.75 µM]
CCS(=O)(=O)N1CCC(C(=O)N2CCN(Cc3ccccc3)CC2)CC1	24.8%[5.75 µM]	-4.4	1.4	0.1%	42.1%
NC(=O)c1ccc(C[C@H](C(=O)O)N2C(=O)c3ccc(C(=O)O)cc3C2=O)cc1	-6.7%	13.5	-4.8	nt	0.7%
O=C(CN1C(=O)NC2(CCCCC2)C1=O)Nc1ccc2[nH]c(=O)[nH]c2c1	0.0%	nt	nt	nt	20.5%
COc1ccc(CCNC(=O)c2c(O)c3ccccc3[nH]c2=O)cc1	-4.9%	-13.6	5.6	-0.9%	-27.3%
Cn1c(CN2CCCC2)nc2cc(NC(=O)COc3ccc([N+](=O)[O-])cc3)ccc21	13.1µM*	-8.0	-3.7	1.8%	?
NS(=O)(=O)c1ccc(F)c(C(=O)O)c1	0.6%	-3.3	-3.7	-2.0%	18.6%
COCC(=O)Nc1ccc(C(C)C)cc1	114.1%	109.9*	36.5*	6.3%	nt
Cc1ccc(Nc2nc(C(=O)N3CCC(C(=O)NC(C)C)CC3)cs2)cc1	11.7%	17.1	17.5*	-9.6%	-23.0%
COc1ccc(C(C)=O)cc1CSc1nnc(-c2ccc(Cl)cc2)n1-c1ccccc1	?	-25.3	8.7	-2.2%	9.28µM*
O=C(Cc1ccccc1)N1CCc2ccccc21	nt	40.3*	27.4*	0.0%	44.6%
Cn1ccc(C(=O)Nc2sc3c(c2C(N)=O)CCCCC3)n1	206.7%	99.4*	57.2*	-19.9%	226.4%
O=C(CCNS(=O)(=O)c1ccc(Br)cc1)NCc1ccco1	20.8%	nt	nt	nt	22.2%
CCN(C1CCS(=O)(=O)C1)S(=O)(=O)c1ccc2ccccc2c1 (configuration not stated)	-1.0%	nt	nt	nt	17.5%
COc1ccc(NC(=O)c2sc3nc(-c4cccnc4)ccc3c2N)cc1OC	?	-5.1	-1.8	3.7%	?
Cc1ccc2occ(/C=N/NC(=O)c3ccncc3)c(=O)c2c1	10.1%	-10.9	-4.0	-3.1%	3.7µM*
CCOC(=O)Cc1csc(NC(=O)Nc2ccc(C)cc2)n1	2.1%	50.4*	26.6*	-16.8%	5.6%
COc1ccc(CNC(=O)C2=C(C)C(=O)OC23CCC(C)CC3)cc1 (configuration not stated)	nt	-5.2	-4.7	12.6%	?
CC(=O)Nc1nc(C)c(-c2csc(Nc3cccc(C(C)=O)c3)n2)s1	nt	8.5	12.7	5.0%	6.9%
N#Cc1nc(-c2ccco2)oc1NCCCn1ccnc1	27.7%	9.8	-3.9	2.9%	nt

Compound activity as filed in PubChem.
